Source: PubChem
In the library only some 0.5% were active in any assay of this set; here they are far more common.
phage Ecoli inh: E. coli growth loss with phage present; growth absorbance; inhibition, % at 11.9 µM; actives 0.26% (n = 360,000); in the data active = inhibition above about 11%
E coli growth-1: reduces bacterial viability in AddAB counter-screen; AID 449728; E. coli V3065 growth, OD600 absorbance, 18 h; actives 0.27% (n = 330,000); inhibition, % at 11.9 µM;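 active = inhibition above the campaign's mean inhibition across all tested compounds plus 3 SD, cut at about 9.9% in these data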;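 also: uninfected addAB+ strain grown without phage in ampicillin broth; 0% = DMSO wells and 100% = ciprofloxacin 0.95 µg/ml wells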
E coli growth-2: inhibitors of Escherichia coli growth | OD600 absorbance (concentration not given with the values) | OD600, 23 h; hits give low values | AID 1053175 | actives 0.21% (n = 330,000);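 active = OD600 absorbance below the run mean of sample wells minus 3.6 SD, in any replicate, cut at about 0.56 in these data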
AddAB inh: less growth of phage-infected E. coli with AddAB. E. coli expressing H. pylori AddAB, absorbance growth. AID 435030. actives 0.29% (n = 330,000). inhibition, % at 11.9 µM; in the data active = inhibition above about 12%;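 also: 0% = vehicle wells of infected cells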
Tat transport: inhibitors of E. coli Tat protein transport | E. coli MC4100 TorA-mCherry Tat export, fluorescence | inhibition, % at 10 µM | actives 0.036% (n = 340,000) | AID 488895;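 active = mean replicate inhibition at least 50% and at least half of replicates individually reaching 50%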;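 also: exported cargo escapes ClpAP degradation while cytoplasmic cargo is degraded and loses fluorescence; 0% = median of neutral control wells and 100% = median of NaSCN control wells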
AddAB confirm: growth loss of T4-infected E. coli expressing H. pylori AddAB, confirmed | shares compounds with AddAB inh | E. coli V3065 expressing H. pylori AddAB, T4 phage, OD; T4 phage with gene 2 nonsense mutations | inhibition, % at 11.9 µM | actives 64% (n = 880) | AID 488942;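 active = mean inhibition above a set limit taken from the earlier primary screen, cut at about 13% in these data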;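 also: higher means less bacterial growth since AddAB block lets phage replicate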
RecBCD counter: counter-screen: growth loss of RecBCD+ E. coli with mutant T4 phage. inhibition, % at 11.9 µM. actives 73% (n = 880). E. coli V66 + mutant T4 phage, OD growth. shares compounds with AddAB inh;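 active = mean inhibition above the mean of solvent-only control wells plus 3 SD, cut at about 4% in these data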;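 also: optical density read after an 18 h incubation at 37 °C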
bact viab count: counter-screen: bacterial growth inhibition. shares compounds with AddAB inh. bacterial viability, absorbance (AddAB counterscreen). inhibition, % at 11.9 µM. actives 35% (n = 880). AID 488956; in the data active = inhibition above about 25%
RecBCD conf: growth loss of phage-infected V66 E. coli, RecBCD confirmation screen. shares compounds with phage Ecoli inh. E. coli V66 + T4 2- phage, growth OD. inhibition, % at 11.9 µM. actives 45% (n = 890). AID 651982;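 active = mean inhibition over triplicates exceeding the hit threshold derived in the original primary screen, cut at about 11% in these data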
Ecoli viability: bacterial viability inhibition counter-screen for RecBCD. shares compounds with phage Ecoli inh. E. coli viability, absorbance (OD) growth. inhibition, % at 11.9 µM. actives 29% (n = 890); in the data active = inhibition above about 20%;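 also: E. coli strain V66 grown with compound alone and no phage infection; 0% = bacteria with DMSO vehicle only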
AddAB counter: growth loss of phage-infected AddAB E. coli, RecBCD counter-screen; inhibition, % at 11.9 µM; actives 45% (n = 890); shares compounds with phage Ecoli inh; E. coli expressing H. pylori AddAB + T4 phage, OD growth; gene 2 mutant T4, recBCD-deleted host;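 active = mean inhibition above the solvent-only control wells' mean plus 3 SD, cut at about 22% in these data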;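 also: higher means less bacterial growth from phage killing when AddAB is blocked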
The depositor's hits bear a star; i = inactive; · = not tested or not shown; ! = a repeat was not active.

SMILES | phage Ecoli inh | E coli growth-1 | E coli growth-2 | AddAB inh | Tat transport | others
O=P(NC(c1ccccc1)C1CC1CO)(c1ccccc1)c1ccccc1 (centres undefined) | · | · | 0.7 | · | ·
CN1C(=O)NC(=O)/C(=C/c2ccc([N+](=O)[O-])o2)C1=O | 2 | 2 | 0.3* | 3 | ·
CCOC(=O)C1C2COc3ccc(Br)cc3C2N2C(=O)N(c3cccc(C)c3)C(=O)[C@]12C (some centres undefined) | · | · | 0.71 | · | ·
Cc1cc(O)ccc1Cl | 2 | · | · | · | ·
COC1C(OC(=O)c2ccc(C)[nH]2)C(O)C(Oc2ccc3c(O)c(NC(=O)c4ccc(O)c(CC=C(C)C)c4)c(=O)oc3c2Cl)OC1(C)C (centres undefined) | 9 | -1 | 0.052* | 3 | -24
CN(C)[C@@H]1C(=O)C(C(N)=O)=C(O)[C@@]2(O)C(=O)C3=C(O)c4c(O)ccc(Cl)c4[C@@](C)(O)C3C[C@@H]12 (some centres undefined) | 99* | · | · | · | 150* | RecBCD conf=101*;Ecoli viability=104*;AddAB counter=105*
CCCCCCC[n+]1ccc(-c2cc[n+](CCCCCCC)cc2)cc1 | 19* | 25* | 0.54 | 31* | -3 | AddAB confirm=6;RecBCD counter=19*;bact viab count=10;RecBCD conf=9;Ecoli viability=13;AddAB counter=5
COC(=O)C1=C(c2ccc(F)cc2OCc2ccccc2)CC2CCC1N2C(=O)N1CCCC1 (centres undefined) | · | · | 0.7 | · | ·
CCCN(CCC)C1Cc2cc(OC)c(OC)cc2C1 | 5 | 99* | 0.68 | 98* | -9 | AddAB confirm=-5;RecBCD counter=1;bact viab count=-2
c1ccc2c(c1)[IH]c1ccccc1-2 | 101* | · | · | · | 7
Cc1ccc(-c2nc(N3CCOCC3)s[n+]2-c2ccccc2)cc1 | 2 | -2 | 0.51* | -2 | 0
COC(=O)C1=C(c2cccc(OC)c2OC)CC2CCC1N2C(=O)NCc1ccco1 (centres undefined) | · | · | 0.7 | · | ·
COC(=O)C1=C(c2ccc(OC)c(OC)c2)CC2CCC1N2C(=O)NCCOc1ccccc1 (centres undefined) | · | · | 0.69 | · | ·
Cc1cccc(-n2c(/C=C/c3ccc([N+](=O)[O-])o3)nc3ccccc3c2=O)c1 | 2 | 3 | 0.65 | 5 | -4
COc1cc2c(cc1OC)C1C(CC=C3CCN(C)C31)OC2O (centres undefined) | · | · | 0.71 | · | ·
O=c1[nH]c(=S)n(C2CC2)c(O)c1C=NCc1ccc(F)cc1 | 2 | 15* | 0.53 | 27* | -1 | AddAB confirm=62*;RecBCD counter=0;bact viab count=26*
CC(C)CC(N(C)C)C1(c2ccc(Cl)cc2)CCC1 (centres undefined) | 2 | 27*! | 0.52*! | 37*! | -6 | AddAB confirm=100*;RecBCD counter=3;bact viab count=67*
Cc1cc(O)c2c(c1)C(=O)C13C(=C2O)C(=O)[C@H]2[C@@H](O)[C@@H]1[C@H]1[C@H](O)[C@@H]3C(=O)C3=C(O)c4c(O)cc(C)cc4C(=O)C312 (some centres undefined) | · | 76* | 0.067* | 60* | 130* | AddAB confirm=36*;RecBCD counter=32*;bact viab count=43*
c1ccc(-c2nc(N3CCOCC3)s[n+]2-c2ccccc2)cc1 | 2 | 3 | 0.52* | 4 | -2
CN(C)[C@@H]1C(=O)C(C(N)=O)=C(O)[C@@]2(O)C(=O)C3=C(O)c4c(O)cccc4[C@@](C)(O)[C@H]3[C@H](O)[C@@H]12 | 3 | -1 | · | 1 | 6
COC(=O)C1=COC(C)C2CN3CCC4(C(=O)Nc5ccccc54)C3CC12 (centres undefined) | 11* | -2 | 0.74 | 1 | 3 | RecBCD conf=-2;Ecoli viability=0;AddAB counter=2
CN1C2CCC1C(C(=O)N1CCOCC1)=C(O)C2 (centres undefined) | · | · | 0.72 | · | ·
CN(C)C1C(=O)C(C(N)=O)=C(O)C2(O)C(=O)C3=C(O)c4c(O)cccc4C(C)(O)C3CC12 (centres undefined) | · | 94* | · | 85* | 147* | AddAB confirm=94*;RecBCD counter=93*;bact viab count=92*
CN(C)c1ccc(/C=C/c2cc[n+](C)c3ccccc23)cc1 | 0 | · | · | · | -299
Cn1ncnc2c(=O)n(C)c(=O)nc1-2 | · | 45* | 0.048* | 47* | 128* | AddAB confirm=73*;RecBCD counter=76*;bact viab count=79*
SMILES | phage Ecoli inh | E coli growth-1 | E coli growth-2 | AddAB inh | Tat transport | others
Oc1c(Cl)cccc1Cc1cc(Cl)cc(Cl)c1O | 15* | · | 0.38* | · | 5 | RecBCD conf=5;Ecoli viability=8;AddAB counter=6
COC(=O)C1=C(c2cc3ccccc3o2)CC2CCC1N2C(=O)N1CCOCC1 (centres undefined) | · | · | 0.7 | · | ·
O=[N+]([O-])c1ccc(N(CCO)CCO)c2c1no[n+]2[O-] | 93* | · | · | · | · | RecBCD conf=84*;Ecoli viability=91*;AddAB counter=100*
CN(C)C1C(=O)C(C(N)=O)=C(O)C2(O)C(=O)C3=C(O)c4c(O)cccc4C(C)(O)C3C(O)C12 (centres undefined) | 99* | -3 | 0.064* | -2 | 138* | RecBCD conf=102*;Ecoli viability=104*;AddAB counter=102*
Cc1cc([N+](=O)[O-])c2ccccc2[n+]1[O-] | · | 21* | 0.48* | 28* | -17 | AddAB confirm=99*;RecBCD counter=11*;bact viab count=33*
CC=C1CC(C)[C@](O)(CO)C(=O)OCC2=CCN3CCC(OC1=O)C23 (some centres undefined) | · | · | 0.67 | · | ·
CCN(CC)S(=O)(=O)c1ccc(N=Cc2c(O)n(-c3ccccc3)c(=O)[nH]c2=O)cc1 | 2 | 1 | 0.72 | 0 | -9
O=c1[nH]c(=O)n(-c2ccc(Cl)cc2)c(O)c1C=Nc1ccc(S(=O)(=O)Nc2nccs2)cc1 | 12* | 3 | · | 9 | 5 | RecBCD conf=6;Ecoli viability=4;AddAB counter=25*
COC(=O)C1=COC(C)C2CN3CC[C@@]4(C(=O)Nc5ccccc54)C3CC12 (some centres undefined) | · | · | 0.71 | · | ·
COP(=O)(OC)C(C=O)=NNc1ccc([N+](=O)[O-])cc1 | · | · | 0.65 | · | ·
N/C(=N\[N+](=O)[O-])N/N=C/c1ccc(O)cc1 | 2 | 1 | · | 1 | 0
COc1cc(C=C2C(=O)NC(=O)N(c3ccccc3)C2=O)cc(OC)c1OC | · | · | 0.71 | · | ·
O=c1[nH]c(=S)n(C2CC2)c(O)c1C=NCc1cccnc1 | · | 0 | 0.66 | 0 | ·
COC(=O)C1=C(c2cccc(C#N)c2)CC2CCC1N2C(=O)NC1CC1 (centres undefined) | · | · | 0.71 | · | ·
